The values below come from ChEMBL document CHEMBL1201862, “PubChem BioAssay data set” (2004).

Several values for one entry are separate records, joined by “and”; a condition that tells them apart may be missing. Equal values may be shown once.

The nature of this assay: Mycobacterium tuberculosis growth inhibition, dose response, 7H9 media, purified and synthesized compounds, set 8 (AID 588447). The format is functional.
Usually IC90 stands for the concentration needed for an effect of 90%. In the case of `CCOC(=O)CSc1ncnc2c1cnn2-c1ccccc1`, the IC90 is > 75.1 µM (active). Take `COc1ccc(N2CCN(C(=O)c3ccc(CNc4c(N5CCOCC5)c(=O)c4=O)cc3)CC2)cc1`: the IC90 was > 100 µM (active). `O=C(C1CCC(CNc2c(N3CCCCC3)c(=O)c2=O)CC1)N1CCCCC1` (centres undefined): the 90% effect concentration (IC90) is > 100 µM (active). To `O=C(c1ccc(CNc2c(N3CCCC3)c(=O)c2=O)cc1)N1CCc2ccccc2C1` belongs > 100 µM (active). `CC(C)OC(=O)CSc1ncnc2c1cnn2-c1ccccc1`: the 90% effect concentration (IC90) was > 100 µM (active). Consider `O=C(NCCc1ccc(Cl)cc1)c1ccc(CNc2c(N3CCOCC3)c(=O)c2=O)cc1`, for which the 90% effect concentration (IC90) is > 100 µM (active). Turning to `CC(=O)c1ccc(NC(=O)c2ccc(CNc3c(N4CCOCC4)c(=O)c3=O)cc2)cc1`, the IC90 is > 100 µM (active). `CC1CC(C)CN(C(=O)c2ccc(CNc3c(N4CCCC4)c(=O)c3=O)cc2)C1` (centres undefined): the IC90 is > 100 µM (active). To `CC1CC(C)CN(C(=O)C2CCC(CNc3c(N4CCCCC4)c(=O)c3=O)CC2)C1` (centres undefined) belongs > 75 µM (active) and > 100 µM (active); to `CC1CCCN(C(=O)c2ccc(CNc3c(N4CCCCC4)c(=O)c3=O)cc2)C1` (centres undefined), > 100 µM (active).

Turning to `CC1CCCN(C(=O)C2CCC(CNc3c(N4CCCCC4)c(=O)c3=O)CC2)C1` (centres undefined), the concentration for an effect of 90% (IC90) is > 100 µM (active).

Consider `Cc1cccc(N2CCN(C(=O)c3ccc(CNc4c(N5CCC(C)CC5)c(=O)c4=O)cc3)CC2C)c1` (centres undefined), for which the 90% effect concentration (IC90) was > 76.5 µM (active). With `CC1CCN(C(=O)c2ccc(CNc3c(N4CCCC4)c(=O)c3=O)cc2)CC1`, the IC90 was > 100 µM (active).

For `O=C(NCCc1ccc(Cl)cc1)C1CCC(CNc2c(N3CCCCC3)c(=O)c2=O)CC1` (centres undefined), the 90% effect concentration (IC90) was > 100 µM (active).
